# Source: PubChem (National Center for Advancing Translational Sciences (NCATS))
# ALOX12 inh: Primary qHTS assay for inhibitors of human arachidonate 12S-lipoxygenase (ALOX12): Round 2. Polyunsaturated fatty acid lipoxygenase ALOX12 (Homo sapiens), P18054. purified 12hLO, xylenol orange hydroperoxide absorbance. Potency, µM (highest dose often 108 µM), without a hit: top-dose activity change, negative = inhibition, most hits filed as inhibitors. actives 1.1% (n = 580,000)
# Target sequence (P18054 whole entry, looked up): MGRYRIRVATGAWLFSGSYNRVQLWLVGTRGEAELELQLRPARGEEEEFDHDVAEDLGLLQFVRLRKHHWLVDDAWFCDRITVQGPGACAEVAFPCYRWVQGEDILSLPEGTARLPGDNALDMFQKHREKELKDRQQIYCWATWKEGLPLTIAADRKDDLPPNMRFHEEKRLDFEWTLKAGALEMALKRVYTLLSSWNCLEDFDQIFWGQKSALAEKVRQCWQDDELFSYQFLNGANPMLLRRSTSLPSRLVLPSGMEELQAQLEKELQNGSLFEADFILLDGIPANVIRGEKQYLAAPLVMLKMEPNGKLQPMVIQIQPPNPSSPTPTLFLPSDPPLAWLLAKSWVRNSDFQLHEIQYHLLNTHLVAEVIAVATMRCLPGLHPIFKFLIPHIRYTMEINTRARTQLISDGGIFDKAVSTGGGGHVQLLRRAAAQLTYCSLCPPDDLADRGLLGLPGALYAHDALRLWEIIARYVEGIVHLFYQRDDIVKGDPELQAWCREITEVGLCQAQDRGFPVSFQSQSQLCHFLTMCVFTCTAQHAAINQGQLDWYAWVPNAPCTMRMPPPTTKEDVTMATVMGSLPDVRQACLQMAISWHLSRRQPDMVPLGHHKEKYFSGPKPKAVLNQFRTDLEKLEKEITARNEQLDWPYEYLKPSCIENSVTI
#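 Hydroperoxide product was detected by ferrous iron/xylenol orange as the 573 to 405 nm absorbance ratio. Arachidonic acid at 40 uM (final) was turned over for 30 min at room temperature by 150 nM human 12hLO, pH 7.0 Hepes buffer, after 15 min compound preincubation.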
# DT40 TDP1 CPT: qHTS for Inhibitors of human tyrosyl-DNA phosphodiesterase 1 (TDP1): qHTS in cells in presence of CPT; chicken DT40 Tdp1-/-;hTDP1 cells + 20 nM CPT, ATP luminescence, 48 h; Potency, µM (highest dose often 46.2 µM), for the others: top-dose activity change, negative = growth inhibition, usual class: inhibitors; actives 12% (n = 420,000); also: nearly all actives have a fitted effect of over 55% in size
#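 Chicken DT40 Tdp1-/- cells complemented with human TDP1, 400 cells/well, exposed to compounds plus 20 nM camptothecin for at least 48 h at 37 C; viability read as ATP content by CellTiter-Glo luminescence.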
# DT40 TDP1 no CPT: qHTS for Inhibitors of human tyrosyl-DNA phosphodiesterase 1 (TDP1): qHTS in cells in absence of CPT. Potency, µM (top dose mostly 46.2 µM), for inactives: at the highest dose activity change, negative = growth inhibition, usual class: inhibitors. actives 15% (n = 420,000). AID 686978, 2013. DT40 Tdp1-/- hTDP1 cells, no CPT, ATP luminescence, 48 h; also: nearly all actives have a fitted effect of over 55% in size
#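 Chicken DT40 Tdp1-/- cells stably complemented with human TDP1 were seeded at 400 cells/well with DMSO in place of 20 nM camptothecin. After compound pinning, cells grew at least 48 hr at 37 °C; viability read by CellTiter-Glo luminescence.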
# Gal4-VP16 FLuc: VP16 counterscreen qHTS for inhibitors of ROR gamma transcriptional activity | Drosophila S2 Gal4-VP16 UAS-luciferase, luminescence, 20 h | AID 2546, 2010 | Potency, µM (top dose mostly 53.6 µM), for inactives: top-dose activity, negative = inhibition, usual class: inhibitors | actives 3.5% (n = 310,000);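 also: Gal4-VP16 expression switched on by copper sulfate through the metallothionein promoter; nearly all actives have a fitted effect of over 50% in size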
# ELG1 repair inh: qHTS screen for small molecules that inhibit ELG1-dependent DNA repair in human embryonic kidney (HEK293T) cells expressing luciferase-tagged ELG1 | HEK293T ELG1-luciferase reporter, luminescence, 16 h; DNA damage induced by 5-fluorouridine | Potency, µM (doses to about 46.1 µM), without a hit: at the highest dose activity change, negative = inhibition, hits mostly inhibitors | actives 2.3% (n = 330,000) | AID 504467, 2011; also: nearly all actives have a fitted effect of over 55% in size
#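 HEK293T cells expressing luciferase-tagged ELG1 (2,000/well) received 5-Fluorouridine plus compound or DMSO for 16 hr at 37 °C. Luciferase was read by ONE-Glo luminescence after 30 min at room temperature.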
# RORgamma inh: qHTS for inhibitors of ROR gamma transcriptional activity. actives 5.4% (n = 310,000). Drosophila S2 Gal4-RORgamma UAS-luciferase reporter, 20 h. Nuclear receptor ROR-gamma (Mus musculus), P51450. Potency, µM (doses to about 53.6 µM), inactives show at the top dose activity change, negative = inhibition, actives largely listed as inhibitors. AID 2551, 2010; also: nearly all actives have a fitted effect of over 60% in size
#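 Drosophila S2 cells stably expressing Gal4-DBD/mouse RORγ fusion under metallothionein promoter plus UAS-luciferase; compound 1 h, then 700 uM CuSO4 induction for 20 h at ambient temperature; inhibition read as reduced luminescence.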
# Active calls of the source: *; ? = inconclusive; · = no result shown; ! = not confirmed by another sample; [ ] = another dose, or the depositor's remark. Sampled rows, rich in hits. Any-hit rate of the full collection: about 15%. Calls follow the shape of the dose curve; as a rule, active = well fitted curve in the direction sought with a large enough effect; inconclusive = small, poorly fitted or top-dose-only effect, or another doubt; inactive = no such curve, though single readings can be large; an effect the other way counts as inactive or inconclusive. % is scaled to controls: 0 for no effect and ±100 for the full control effect; potency is read from the fitted curve at half-maximal effect.
SMILES,ALOX12 inh,DT40 TDP1 CPT,DT40 TDP1 no CPT,Gal4-VP16 FLuc,ELG1 repair inh,RORgamma inh
COc1cc(C(=O)NC(=S)Nc2ccc(Cl)cn2)cc(OC)c1OC,3.7%,?,?,11.2µM*,-1.2%,5.01µM*
Cc1ccc(Cc2cnc(N3C(=N)SC(C)C3=O)s2)cc1 (stereo not given),11.3%,?,?,3.16µM*,?,5.01µM*
CCc1noc([C@@H]2CC(F)(F)CN2C(=O)c2ccncc2F)n1,34.1%,·,·,·,·,·
CCN(CC)S(=O)(=O)c1cccc(C(=O)/C=C2/N(C)c3ccccc3C2(C)C)c1,-13.2%,20.6µM*,14.6µM*,?,?,1.0%[10 µM]
COc1ccccc1C1SCCN1S(=O)(=O)c1cccc(C(F)(F)F)c1 (stereo not given),-15.3%,-4.5%,15.8µM*,8.7%,-2.4%,15.8%
N#Cc1c(N(CCO)CCO)nc(N)c2c(N)nc3c(c12)CC(=O)N3CC1CCCO1 (stereo not given),-1.5%,-2.7%,-11.6%,3.4%,-18.7%,7.8%
CC1C(O)CCN(C)C1C (stereo not given),-0.7%,·,·,·,·,·
CCOc1ccccc1NC(=O)CSc1c2c(nc3ccc(Cl)cc13)CCCC2,-20.7%,?,?,·,·,·
CCOC(=O)N1CCC(N(CCN(C)C)C(=S)Nc2cccc(OC)c2)CC1,0.3%,-18.7%,16.3%,0.1%,?,?
CC(C)c1ccc(NC(=O)O[C@@H]2CO[C@H]3[C@@H]2OC[C@@H]3NC(=O)c2ccccc2)cc1,24.5%[176 µM],·,·,·,·,·
CC(C)c1ccc(NC(=O)c2ccc3c(c2)CCCN3S(C)(=O)=O)cc1,-22.0%,6.51µM*,4.11µM*,·,·,·
CCN1C(=O)/C(=C2\SC(N3CCOCC3)=NC2=O)c2ccccc21,0.0%,-13.6%,-0.6%,6.3%,?,-0.1%
CN1C[C@@H]2C(c3ccc(C(F)(F)F)cc3)C3(c4cccnc4)CC2(C3)[C@H]1c1ccccc1 (stereo not given in full),?,?,18.4µM*,-2.0%,5.2%,-24.7%
CCN(CC(=O)NC(C)(C)C)C(=O)c1ccc(C#N)cc1,50.6%,·,·,·,·,·
O=C(Oc1c(CN2CCOCC2)cc(Cl)c2cccnc12)c1ccccc1Br,-1.3%,4.61µM*,4.61µM*,3.98µM*,8.2µM*,6.31µM*
COc1cccc(-c2nc(-c3cccs3)no2)c1,3.0%,4.4%,0.6%,?,?,12.6µM*
Fc1ccc(NC(=S)NN2CCOCC2)cc1Cl,-2.0%,14.0%,-5.3%,?,6.2%,2.82µM*
O=C(C1CCC1)N1CCN(c2ccc(C(F)(F)F)cc2[N+](=O)[O-])CC1,0.0%,?,?,3.98µM*,?,7.08µM*
Cc1ccc(NC(=O)c2cc3c(cc2C)OCCCO3)cc1,0.7%,·,·,·,·,·
CC(C)(C)c1ccc(-n2ncc3c2CCCC3NC(=O)c2ccco2)cc1 (stereo not given),5.4%,20.6µM*,14.6µM*,·,·,·
COc1ccc(OC)c(-c2cc(C(=O)Nc3cc(C)on3)no2)c1,0.0%,-19.2%,-2.9%,-16.9%,-1.0%,-0.9%
CNC(=O)[C@@H]1C[C@@H](O)CN1C1CCN(C(=O)CCc2nc3ccccc3s2)CC1,26.7%,·,·,·,·,·
NC(=S)N/N=C1\CC(n2nnnc2-c2ccccc2Cl)C2COC1O2 (stereo not given),?,3.1%,-12.7%,?,11.5%,11.2µM*
O=C(c1csnn1)N1CCC2(CC1)CN(c1cccc(-c3ccccc3)c1)C2,2.1%[57.4 µM],23.1µM*,20.6µM*,4.7%,·,39.1%
CC(C)OC(=O)CSc1nc2ncc(Cl)cc2[nH]1,9.4%,-13.7%,-3.2%,13.2%,-0.5%,15.6%
SMILES,ALOX12 inh,DT40 TDP1 CPT,DT40 TDP1 no CPT,Gal4-VP16 FLuc,ELG1 repair inh,RORgamma inh
CC(C)CNC(=O)c1cccc(NC(=O)c2ccc(Cl)c([N+](=O)[O-])c2)c1,-0.3%,20.6µM*,20.6µM*,-24.8%,?,?
COc1ccc(-n2nc(C)c([C@@H]3C=C[C@@H](NCc4ccc(N(C)C)cc4)C3)c2C)cc1,38.4%[176 µM],·,·,·,·,·
COc1ccc(C(C(=O)NC2CCCCC2)N(C(=O)c2ccco2)c2ccccc2OC)cc1 (stereo not given),-11.0%,?,16.4µM*,-5.7%,?,20.0%
COc1ccc(/C=N/NC(=O)c2cccc([N+](=O)[O-])c2)cc1OS(=O)(=O)c1ccc(C)cc1,0.3%,4.11µM*,2.59µM*,?,?,3.98µM*
COc1cc(/C=C(/C#N)c2ccc(Cl)cc2)ccc1OC(C)C,-2.5%,·,·,·,·,·
FC(F)(F)c1ccccc1-c1cncnc1-n1ccnc1,-12.1%,2.6%,12.7%,-19.4%,·,0.4%
CC(=O)Nc1ccc(N2CCCC(C)C2)c([N+](=O)[O-])c1 (stereo not given),-19.7%,-9.7%,23.1µM*,2.7%,-0.9%,21.1%
Cc1cccc(-n2c3c(cc(C#N)c2=O)C(=O)CC(c2ccccc2)C3)c1 (stereo not given),-3.4%,·,·,·,·,·
Cc1ccc(S(=O)(=O)N2c3ccccc3CC2C)cc1 (stereo not given),-4.0%,?,?,7.2%,?,-21.2%
S=c1[nH]nc(-c2ccncc2)n1/N=C/C(Cl)=C\c1ccccc1,?,13µM*,8.2µM*,?,?,?
N#Cc1c(SCCN2CCOCC2)nc(N2CCCCC2)c2c1CCCC2,0.794µM*,·,·,·,·,·
Cc1c(O)cc2c(c1O)C(=O)CC(c1ccccc1)O2 (stereo not given),?,5.8µM*,5.8µM*,-7.7%,3.6%,0.9%
COc1ccc(-c2nnc(C3CCN(S(=O)(=O)c4ccc(C)c(C)c4)CC3)o2)cc1,3.5%,?,25.9µM*,·,·,·
Cc1ccn2c(C(=O)N[C@H](Cc3ccccn3)C3CC(O)C3)nnc2n1 (stereo not given in full),50.5%,·,·,·,·,·
Cc1ccnc(Sc2ccc([N+](=O)[O-])cc2[N+](=O)[O-])n1,-9.9%,0.731µM*,0.581µM*,?,?,12.6µM*
CCN(CC)S(=O)(=O)c1cc([N+](=O)[O-])ccc1N/N=C(/C)c1cccs1,30.1%,·,·,·,·,·
Cc1cc(NC(c2cccnc2)c2ccc3cccnc3c2O)no1 (stereo not given),-8.1%,3.26µM*,3.66µM*,6.31µM*,?,3.98µM*
O=C(NCCC1=CCCCC1)C1CCC(CNc2nc(=S)[nH]c3ccccc23)CC1 (stereo not given),-2.5%,?,16.4µM*,-4.7%,?,?
COc1ccc(-c2nc(-c3ccc(NC(=O)c4ccc(Br)o4)cc3)no2)cc1OC,0.0%,18.4µM*,6.51µM*,?,?,?
